Data reported in PubChem BioAssay AID1233 (SRMLSC, 2008).
Results with a measured potency or affinity are listed apart. Calls of active or inactive are those of the source.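 How the source made its calls: active means a dose-response curve fit returns a half-maximal inhibitory concentration, extrapolated values included; inactive means the fit returns no such concentration.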

biological target: HMG-CoA reductase [Enterococcus faecalis] (UniProt Q9FD70); experiment: inhibitors of E. faecalis class II HMGR, confirmation, biochemical, Enterococcus faecalis (AID 1233); settings: purified E. faecalis HMGR, NADPH absorbance 340 nm kinetics; series mostly up to 100 µM

outcome, inactive:
Cc1cnc(NC(=O)c2cc3ccccc3o2)s1
COc1ccc2c(C)cc(=S)[nH]c2c1
Cc1[nH][nH]c(=O)c1C(c1c(C)[nH][nH]c1=O)c1cn(Cc2ccc(F)cc2)c2ccccc12
COc1ccc(S(=O)(=O)N2CC=C(C(=O)Nc3ccc(NC(C)=O)cc3)CC2)cc1
COc1ccccc1NC(=S)N1CCCc2ccccc21
Cc1cc(C)cc(-n2c3nc4ccccc4nc3c3c(=O)n(Cc4ccco4)cnc32)c1
COc1ccc(C)cc1NC(=O)COC(=O)C1CCN(C(=O)c2ccc(Cl)cc2)CC1
CCCc1nc(NCc2ccccn2)c2nnn(Cc3ccccc3F)c2n1
Cc1csc(NC(=O)c2cnccn2)n1
[O-]C1=N/[N+](=C/c2ccc(Cl)c(Cl)c2)CC1
c1ccc(-c2ccnc3nc(N4CCN(c5ccccc5)CC4)nn23)cc1
COC(=O)c1ccc(NC(=O)Nc2ccccc2F)cc1
O=C(COC(=O)CCc1c[nH]c2ccccc12)NC1CCS(=O)(=O)C1 (stereo not given)
N#Cc1nc(COc2ccc(-c3ccccc3)cc2)oc1NCCCN1CCOCC1
CCCC(=O)Nc1sc(C(=O)Nc2cccc(N)c2)c(C)c1C(=O)OC
CCCCCC(=O)Nc1ccc(Cc2ccncc2)cc1
CCC(=O)Nc1ccc2c(c1)nc(CN1CCCCC1)n2C
COC(c1ccccc1)c1nnc(CCC(=O)NCCC(C)C)o1 (stereo not given)
CC(C)[C@H](NC(N)=O)C(=O)Nc1cccc(S(=O)(=O)N2CCOCC2)c1
C=CCn1cnc2c(nnn2-c2ccc(Cl)cc2)c1=O
